A selection: hits, their analogues and other compounds. The true share with any hit is near 4.8%.
ssDAF-12 act: S. stercoralis DAF-12 nuclear receptor activators, primary screen, cell-based, luminescence, HEK293, GRIP1 co-expression, lit1-tk-luc; AID 652126, 2013; Nuclear hormone receptor DAF-12 (Strongyloides stercoralis); 370,000 tested, 1% active; HEK293 ssDAF-12/GRIP1 lit1-tk-luc reporter; % of 3 µM dafachronic acid response; activation, % at 6.8 µM;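 active means activation above the mean over all tested compounds plus 3 SD, cut at about 0.9% in these data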;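 further: 0% = DMSO-only wells and 100% = 3 µM delta7-dafachronic acid wells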
DAX1 inh-1: DAX1 (NR0B1) inhibitors, primary screen, cell-based, HEK293, Gal4-DAX1, luciferase luminescence. HEK293 Gal4-DAX1 luciferase reporter. inhibition, % at 6.75 µM. AID 504766, 2011. 340,000 tested, 0.99% active. Nuclear receptor subfamily 0 group B member 1 (Homo sapiens), P51843;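 active means inhibition above the mean over all tested compounds plus 3 SD, cut at about 4.2% in these data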;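 further: 0% = DAX1-transfected cells with DMSO and 100% = empty-vector control cells with DMSO; inhibition shows as a rise in luminescence from relieved DAX1 repression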
Target sequence (P51843 207-470 limits assumed): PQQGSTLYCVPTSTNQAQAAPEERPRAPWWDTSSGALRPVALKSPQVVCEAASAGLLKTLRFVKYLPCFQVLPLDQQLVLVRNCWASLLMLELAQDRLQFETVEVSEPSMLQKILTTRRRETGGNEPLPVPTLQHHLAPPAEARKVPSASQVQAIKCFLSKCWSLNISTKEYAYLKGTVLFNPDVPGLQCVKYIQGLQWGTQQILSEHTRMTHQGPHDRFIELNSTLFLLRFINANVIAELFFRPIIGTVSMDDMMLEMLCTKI
SMARCA2 act: SMARCA2 (BRM) function activators, primary screen, cell-based, luminescence, high throughput; 370,000 tested, 1% active; MG213 cells, MMTV-luciferase reporter, dexamethasone, overnight; activation, % at 9.1 µM; in the data active means activation above about 7.8%;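 further: 0% = vehicle wells and 100% = reference activator wells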
DAX1 inh-2: DAX1 (NR0B1) inhibitors on StAR promoter, primary screen, cell-based, luminescence, SF-1 (NR5A1), full-length DAX-1; 370,000 tested, 1.1% active; AID 652010, 2013; inhibition, % at 6.8 µM; HEK293T StAR-luciferase reporter, SF-1/DAX-1 repression relief;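 active means inhibition above the mean over all tested compounds plus 3 SD, cut at about 3.6% in these data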;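 further: 0% = DAX-1 cells with DMSO and 100% = cells lacking DAX-1 with DMSO; higher inhibition means more luminescence from relief of DAX-1 repression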
hcDAF-12 act: H. contortus DAF-12 nuclear receptor activators, primary screen, cell-based, luminescence, HEK293, lit1-tk-luc reporter. 370,000 tested, 1.4% active. AID 652067, 2013. activation, % at 6.8 µM. HEK293 hcDAF-12 lit1-tk-luc reporter; 0% DMSO, 100% Δ7-dafachronic acid;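 active means activation above the mean of all tested compounds plus 3 SD, cut at about 5.5% in these data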;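 further: 100% = response to 3 µM Δ7-dafachronic acid high control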
hgDAF12 agonist: H. glycines DAF-12 receptor agonists, primary screen, cell-based, luminescence, HEK293, GAL4 fusion, UAS-luciferase. Nuclear hormone receptor DAF-12 (Heterodera glycines), GAL4 fusion. HEK293 GAL4-hgDAF12 UAS-luciferase reporter, agonist luminescence; normalized to butyrate control. activation, % at 6.8 µM. 370,000 tested, 1.8% active. AID 687014, 2013;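 active means activation above a cutoff set at the mean of all screened compounds plus 3 SD, cut at about 10% in these data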;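 further: 0% = DMSO wells and 100% = sodium butyrate wells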
DAX1 inh confirm: DAX1 (NR0B1) inhibitors relieving SF-1 repression, confirmation, cell-based, luminescence, HEK293T, full-length DAX-1, SF-1 activated StAR promoter; shares compounds with DAX1 inh-2; HEK293T StAR-promoter luciferase reporter, SF-1/DAX-1 repression; inhibition, % at 6.8 µM; 2,400 tested, 87% active; AID 652134, 2013;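 active means inhibition above the average of every tested compound plus 3 SD, cut at about 3.8% in these data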;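 further: 0% = DAX-1 cells with DMSO and 100% = no DAX-1 control cells with DMSO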
SF1 mutant ctr: StAR reporter signal changes without DAX1, counter-screen for DAX1 inhibitor project, cell-based, luminescence, AF-2 mutant SF-1, transactivation | shares compounds with DAX1 inh-2 | HEK293 StAR-luciferase, SF-1 AF2 mutant | inhibition, % at 6.8 µM | 2,400 tested, 78% active | AID 652136, 2013;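 active means inhibition above the mean of all tested compounds plus 3 SD, cut at about 3% in these data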;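 further: 0% = DAX-1 transfected cells with DMSO and 100% = cells without DAX-1 with DMSO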
SMARCA2 act conf: SMARCA2 (BRM) function activators, confirmation, cell-based, luminescence, triplicate. shares compounds with SMARCA2 act. MG213 cells, MMTV-luciferase with dexamethasone, overnight; MG213 cells expressing E1A, Rb sequestered; DMSO wells 0%, reference activator 100%. activation, % at 9.1 µM. 3,500 tested, 30% active. AID 652260, 2013;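 active means activation above its plate's cutoff, the mean activation of tested wells plus 3 SD, cut at about 7.9% in these data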
VP16 Luc act: GAL4-VP16 luciferase reporter activation, counter-screen for SMARCA2 (BRM) activator project, cell-based, pG5luc, luminescence, high throughput; shares compounds with SMARCA2 act; HEK293 GAL4-VP16 pG5luc reporter; scaled: DMSO wells 0%, SAHA wells 100%; activation, % at 9.1 µM; 3,500 tested, 41% active;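 active means activation above the solvent-only control well mean plus 3 SD, averaged across control plates, cut at about 5.2% in these data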
LXRb hcDAF ctr: LXR agonists, Gal4 luciferase reporter, confirmation, counter-screen for hcDAF-12 agonist project, cell-based, luminescence, HEK293, H. contortus campaign; AID 743027, 2013; 3,400 tested, under 10 active; HEK293 Gal4-LXR tk-luc reporter, 24 h; normalized: DMSO 0%, positive control 100%; shares compounds with hcDAF-12 act; activation, % at 6.8 µM;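 active means mean percent activation of the reporter above a cutoff set as the average over tested compounds plus their standard deviation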
Target sequence (P55055 whole entry, looked up, the tested form may be a part): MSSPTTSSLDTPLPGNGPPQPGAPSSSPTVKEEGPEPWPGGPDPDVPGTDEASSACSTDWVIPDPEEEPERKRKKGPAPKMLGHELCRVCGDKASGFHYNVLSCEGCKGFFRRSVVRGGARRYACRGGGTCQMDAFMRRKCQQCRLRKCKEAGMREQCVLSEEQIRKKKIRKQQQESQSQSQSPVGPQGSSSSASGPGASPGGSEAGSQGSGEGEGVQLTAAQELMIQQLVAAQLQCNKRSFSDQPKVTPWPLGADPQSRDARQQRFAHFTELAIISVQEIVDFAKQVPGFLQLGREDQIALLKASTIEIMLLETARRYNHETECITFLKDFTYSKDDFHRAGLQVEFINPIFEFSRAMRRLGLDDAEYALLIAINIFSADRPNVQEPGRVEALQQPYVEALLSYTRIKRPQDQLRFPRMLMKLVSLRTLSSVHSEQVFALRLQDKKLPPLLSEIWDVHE
hcDAF12 ag: H. contortus DAF-12 receptor agonists, confirmation, cell-based, luminescence, HEK293, lit1-tk-luc, triplicate | shares compounds with hcDAF-12 act | HEK293 hcDAF-12 lit1-tk-luc reporter; % of Δ7-dafachronic acid response | activation, % at 6.8 µM | 3,400 tested, 61% active;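 active means mean activation across triplicate tests above the threshold derived from the earlier primary screen, cut at about 5.5% in these data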;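 further: 0% = DMSO only wells and 100% = 3 µM Δ7-dafachronic acid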
hgDAF12 ag: H. glycines DAF-12 receptor agonists, confirmation, cell-based, luminescence, HEK293, GAL4-LBD fusion; shares compounds with hgDAF12 agonist; activation, % at 6.8 µM; AID 743050, 2013; HEK293 GAL4-hgDAF12 luciferase reporter, agonist mode; percent of butyrate response; 3,300 tested, 80% active;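 active means mean activation over triplicate wells above the hit cutoff derived from the earlier primary screen, cut at about 11% in these data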;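 further: 0% = DMSO low control and 100% = 2 mM sodium butyrate high control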
LXRb DAF12 ctr: LXR agonists, Gal4 luciferase reporter, confirmation, counter-screen for hgDAF-12 agonist project, cell-based, luminescence, HEK293, H. glycines campaign. shares compounds with hgDAF12 agonist. 24 h. activation, % at 6.8 µM. 3,300 tested, under 10 active. AID 743051, 2013;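 active means mean activation of the triplicate above a set limit carried over from the primary screen, none filed active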
Numbers without * were called inactive.

Results for CSc1ccccc1C(=O)Nc1ccc(C)c(C)c1 ?
ssDAF-12 act: 0; DAX1 inh-1: 0; SMARCA2 act: 2; DAX1 inh-2: 2; hcDAF-12 act: 1; hgDAF12 agonist: 7

How did Cc1cccc(NC(=O)CN2C(=O)CCSc3ccc(S(=O)(=O)N4CCOCC4)cc32)c1C do in these assays?
ssDAF-12 act: -1; DAX1 inh-1: 0; SMARCA2 act: -2; DAX1 inh-2: 1; hcDAF-12 act: 1; hgDAF12 agonist: 0

What do the screens show for `O=C(NC(=S)Nc1ccc2c(c1)OCCO2)c1ccccc1F`?
ssDAF-12 act: 1; DAX1 inh-1: 2; SMARCA2 act: 3; DAX1 inh-2: 7.6*; hcDAF-12 act: 5; hgDAF12 agonist: 19*; DAX1 inh confirm: 12*; SF1 mutant ctr: 7.0*; hgDAF12 ag: 18*; LXRb DAF12 ctr: 1

How did COc1nc(C)ccc1-c1noc(-c2ccco2)n1 do in these assays?
ssDAF-12 act: 1; DAX1 inh-1: 0; SMARCA2 act: 7; DAX1 inh-2: 5.0*; hcDAF-12 act: 7.8*; hgDAF12 agonist: 15*; DAX1 inh confirm: 12*; SF1 mutant ctr: 5.4*; LXRb hcDAF ctr: 2; hcDAF12 ag: 6.6*; hgDAF12 ag: 15*; LXRb DAF12 ctr: 1

Results for CCOC(=O)c1ccc(Nc2ccc(C(C)=O)cc2)cc1 ?
ssDAF-12 act: 1.3*; SMARCA2 act: 4; DAX1 inh-2: 9.0*; hcDAF-12 act: 7.7*; hgDAF12 agonist: 21*; DAX1 inh confirm: 7.0*; SF1 mutant ctr: 5.7*; LXRb hcDAF ctr: 1; hcDAF12 ag: 10*; hgDAF12 ag: 19*; LXRb DAF12 ctr: 1

How did COc1cccc(C(=O)Nc2nnc(-c3ccccc3)s2)c1OC do in these assays?
ssDAF-12 act: 0; DAX1 inh-1: 1; SMARCA2 act: 4; DAX1 inh-2: 5.5*; hcDAF-12 act: 7.0*; hgDAF12 agonist: 19*; DAX1 inh confirm: 7.6*; SF1 mutant ctr: 4.0*; LXRb hcDAF ctr: 1; hcDAF12 ag: 4; hgDAF12 ag: 14*; LXRb DAF12 ctr: 1

What do the screens show for `Cc1cc(C(=O)Nc2nc(C)c(C(=O)N(C)C)s2)ccc1[N+](=O)[O-]`?
ssDAF-12 act: 0; DAX1 inh-1: 1; SMARCA2 act: 4; DAX1 inh-2: 4.6*; hcDAF-12 act: 3; hgDAF12 agonist: 14*; DAX1 inh confirm: 13*; SF1 mutant ctr: 5.4*; hgDAF12 ag: 11*; LXRb DAF12 ctr: 1

Results for Cc1cc(C)n2c(NC3CCCC3)c(-c3cc4ccccc4o3)nc2n1 ?
ssDAF-12 act: 1.2*; SMARCA2 act: 8.6*; DAX1 inh-2: 5.3*; hcDAF-12 act: 4; hgDAF12 agonist: 17*; DAX1 inh confirm: 4.2*; SF1 mutant ctr: 2; SMARCA2 act conf: 8.0*; VP16 Luc act: 6.7*; hgDAF12 ag: 8; LXRb DAF12 ctr: 0

What do the screens show for `C/C(=N/NC(=O)c1cccs1)c1ccc(N2CCOCC2)cc1`?
ssDAF-12 act: 0; DAX1 inh-1: 4; SMARCA2 act: 3; DAX1 inh-2: 4.7*; hcDAF-12 act: 6.0*; hgDAF12 agonist: 20*; DAX1 inh confirm: 4; SF1 mutant ctr: 2; hgDAF12 ag: 5; LXRb DAF12 ctr: 0

Results for CCOCCCn1c(SCc2nc3ccccc3s2)nc2ccccc2c1=O ?
ssDAF-12 act: -1; DAX1 inh-1: 1; SMARCA2 act: 1; DAX1 inh-2: 1; hcDAF-12 act: 4; hgDAF12 agonist: 7

Screening results: PubChem, The Scripps Research Institute Molecular Screening Center
